Data: PubChem BioAssay (Tox21)
“And” between values parts separate entries of the source, which are not always exact repeats. Identical values can stand only once. Results filed as inconclusive are left out. A structure can be active in one record and inactive in another. The source made the active and inactive calls. Unless noted, the call rests on the fitted dose curve.

Legend:
[1] = Nuclear factor erythroid 2-related factor 2/antioxidant responsive element (Nrf2/ARE) small molecule agonists: qHTS cell viability counter screen in human keratinocytes (AID 1919968; active means well fitted curve in the direction sought with a large enough effect in the repeat runs; an effect the other way counts as inactive or inconclusive; further: nearly all actives have a fitted effect of over 55% in size)
How it was run: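 Measured as CellTiter-Fluor fluorescence, this readout tracks cytotoxicity in the same wells as the ARE-luciferase screen. HaCaT reporter cells (1,500/well) received compounds after a 5 h pre-incubation and were exposed for 23 h.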

[2] = Nuclear factor erythroid 2-related factor 2/antioxidant responsive element (Nrf2/ARE) small molecule agonists: luciferase reporter gene qHTS assay in human keratinocytes (AID 1919969); further: nearly all actives have a fitted effect of over 35% in size; further: potency means the concentration at half of the fitted maximal effect
[3] = biological target: Gonadotropin-releasing hormone receptor (Homo sapiens) (UniProt P30968); assay: Human gonadotropin-releasing hormone receptor (GnRHR) small molecule agonists, calcium flux assay in GnRHR-HEK293 cells (AID 1920063); further: nearly all actives have a fitted effect of over 35% in size
How it was run: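 Fluorescence kinetics (480 nm excitation, 540 nm emission; 3 min, 1 s steps) report calcium mobilisation in human GnRHR-HEK293 cells in agonist mode. Dye incubation: 1 h, 37 C.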

[4] = biological target: KiSS-1 receptor (Homo sapiens) (UniProt Q969F8); assay: Human kisspeptin (KISS1R) small molecule agonists, calcium flux assay in KISS1R-HEK293 cells (AID 1920064; active means well fitted curve in the direction sought with a large enough effect in the repeat runs; an effect the other way counts as inactive or inconclusive)
How it was run: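 Measures KISS1R agonism through calcium-sensitive dye fluorescence in stably transfected HEK293 cells, read for 3 min after pin-tool compound delivery; 15-point titrations in triplicate.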

[5] = p53 small molecule agonists, cell-based qHTS assay with human liver microsomes (AID 1963577);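 further: p53 response element beta-lactamase reporter cells with liver microsomes plus NADPH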
How it was run: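 In this qHTS, p53 response-element beta-lactamase cells receive test compound together with a microsome/NADPH activating system (0.5 mg/mL final each) and are incubated 16 h at 37 C before LiveBLAzer fluorescence detection.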

[6] = p53 small molecule agonists, cell-based qHTS assay with rat liver microsomes (AID 1963578)
How it was run: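 Agonist mode in p53RE-bla reporter cells, with compounds co-incubated 16 h at 37 C alongside 0.5 mg/mL rat liver microsomes and 0.5 mg/mL NADPH (final), followed by a 2 h LiveBLAzer detection step.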

[7] = p53 small molecule agonists, cell-based qHTS assay with human liver microsomes: qHTS cell viability counter screen (AID 1963579); further: nearly all actives have a fitted effect of over 45% in size
How it was run: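 Metabolically activated exposure: compounds, human liver microsomes and NADPH (0.5 mg/mL final apiece) were added to p53RE-bla cells seeded 5 h earlier, left 16 h at 37 C, and then assessed for viability by CellTiter-Glo luminescence.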

[8] = p53 small molecule agonists, cell-based qHTS assay with rat liver microsomes: qHTS cell viability counter screen (AID 1963580); further: nearly all actives have a fitted effect of over 45% in size
How it was run: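 Intracellular ATP, by CellTiter-Glo luminescence, defines viability. HCT-116 p53RE-bla cells, 4,000 per well, were compound-treated in the presence of rat liver microsomes and NADPH for 16 h at 37 C.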

[9] = p53 small molecule agonists, cell-based qHTS assay: qHTS cell viability counter screen (AID 1963581); further: nearly all actives have a fitted effect of over 45% in size
How it was run: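 In the same plates used for the p53 bla reporter, HCT-116 cells given compounds for 16 h at 37 C received CellTiter-Glo; luminescence was recorded 30 min later at room temperature.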

[10] = p53 small molecule agonists, cell-based qHTS assay (AID 1963582; active means well fitted activation curve with a large enough effect in the signal ratio in the repeat runs, not every such curve was filed as active; the % refers to the signal ratio)
How it was run: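 Compounds are pin-transferred in DMSO onto p53RE-bla cells and incubated 16 h at 37 C. The B/G FRET beta-lactamase substrate is then applied for 2 h at RT and fluorescence recorded.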

[11] = biological target: 5-hydroxytryptamine receptor 2A (Homo sapiens) (UniProt P28223); assay: 5-hydroxytryptamine receptor 2A (HTR2A) small molecule antagonists, cell-based qHTS assay (AID 1963586); further: nearly all actives have a fitted effect of over 45% in size
How it was run: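 Antagonist-mode intracellular calcium assay: DOI (4 nM) added after 5 min compound pre-incubation at room temperature to dye-loaded HTR2A-CHO cells. Fluorescence followed for 3 min, sampled every second.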

[12] = biological target: 5-hydroxytryptamine receptor 2A (Homo sapiens) (UniProt P28223); assay: 5-hydroxytryptamine receptor 2A (HTR2A) small molecule agonists, cell-based qHTS assay (AID 1963587); further: nearly all actives have a fitted effect of over 30% in size
How it was run: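 Kinetic calcium-flux fluorescence (2 min, 1 sec intervals) after compound addition in agonist mode. HTR2A-CHO cells were cultured 18 h, then dye-loaded 1 h at 37 C.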

[13] = biological target: Muscarinic acetylcholine receptor M1 (Homo sapiens) (UniProt P11229); assay: Cholinergic receptor muscarinic 1 (CHRM1) small molecule antagonists, cell-based qHTS assay (AID 1963588); further: nearly all actives have a fitted effect of over 40% in size
How it was run: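 CHRM1-CHO calcium-flux assay, antagonist mode. Cells were seeded 18 h, dye-loaded 1 h at 37 C and given compound for 5 min at RT, then acetylcholine was added at 50nM. FDSS fluorescence was read 3 min; 15 concentrations, three runs.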

[14] = biological target: Muscarinic acetylcholine receptor M1 (Homo sapiens) (UniProt P11229); assay: Cholinergic receptor muscarinic 1 (CHRM1) small molecule agonists, cell-based qHTS assay (AID 1963589); further: nearly all actives have a fitted effect of over 35% in size
How it was run: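 Each compound was tested at 15 concentrations across three independent runs on dye-loaded CHO cells stably expressing human CHRM1, reading intracellular calcium fluorescence kinetically at 1 sec intervals.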

[15] = cAMP Responsive Elements (CRE) small molecule agonists, cell-based qHTS assay (AID 1963590)
How it was run: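 Cell line: CRE-bla HEK 293T; medium DMEM/10% dialyzed FBS/0.1 mM NEAA/1 mM pyruvate/25 mM HEPES; 3 h compound exposure; beta-lactamase FRET readout after 2 h substrate loading at RT.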

[16] = cAMP Responsive Elements (CRE) small molecule antagonists, cell-based qHTS assay (AID 1963591; active means well fitted inhibition curve with a large enough effect in the signal ratio in the repeat runs, not every such curve was filed as active; the % refers to the signal ratio)
How it was run: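 Inhibition of NKH477-driven (0.25 uM final) CRE-beta-lactamase signal in HEK293T cells, 3 h compound exposure at 37 °C, detected by FRET substrate fluorescence.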

[17] = biological target: Beta-2 adrenergic receptor (Homo sapiens) (UniProt P07550); assay: Adrenergic beta2 receptor (ADRB2) small molecule antagonists, cell-based qHTS assay (AID 1963592); further: series mostly up to about 92 µM; nearly all actives have a fitted effect of over 50% in size
How it was run: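 Cells (CHO, stable ADRB2 overexpression) incubated 18-20hr at 37C; compounds added from DMSO; agonist mix (1nM isoproterenol, 100uM IBMX, 25uM Ro-20-1724) added; 0.5hr RT; d2-cAMP and anti-cAMP-cryptate added; 1hr RT; 665/615 nm read.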

[18] = biological target: Beta-2 adrenergic receptor (Homo sapiens) (UniProt P07550); assay: Adrenergic beta2 receptor (ADRB2) small molecule agonists, cell-based qHTS assay (AID 1963593);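 further: CHO cells stably overexpressing human ADRB2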
How it was run: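 CHO cells stably over-expressing ADRB2 were plated overnight at 37C, then dosed with compounds plus a stimulation mix containing 100uM IBMX and 25uM Ro-20-1724 for 0.5hr at room temperature. cAMP was measured by HTRF competition, 1hr.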

[19] = biological target: D(2) dopamine receptor (Homo sapiens) (UniProt P14416); assay: Dopamine D2 receptor (DRD2) small molecule agonists, cell-based qHTS assay (AID 1963594); further: nearly all actives have a fitted effect of over 35% in size
How it was run: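 cAMP accumulation in DRD2-HEK293 cells measured by HTRF after 1 h detection; compounds added 10 min before NKH477 (200nM […]) forskolin-analogue stimulation, 30 min at room temperature, with Ro20-1724 present at 0.1 mM final.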

[20] = biological target: D(2) dopamine receptor (Homo sapiens) (UniProt P14416); assay: Dopamine D2 receptor (DRD2) small molecule antagonists, cell-based qHTS assay (AID 1963595; active means well fitted inhibition curve with a large enough effect in the signal ratio in the repeat runs, with a control signal flat; the % refers to the signal ratio)
How it was run: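 HTRF cAMP read-out at 665 and 620 nm emission (340 nm excitation). Antagonist mode: compounds were tested against 12 nM quinpirole in DRD2-HEK293 cells, with 200 nM NKH477 raising cAMP and 0.1 mM Ro20-1724 blocking its breakdown.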
On the % scale 0 is the no-effect control and ±100 the full control effect.

D(2) dopamine receptor (Homo sapiens), sequence (P14416 whole entry, looked up): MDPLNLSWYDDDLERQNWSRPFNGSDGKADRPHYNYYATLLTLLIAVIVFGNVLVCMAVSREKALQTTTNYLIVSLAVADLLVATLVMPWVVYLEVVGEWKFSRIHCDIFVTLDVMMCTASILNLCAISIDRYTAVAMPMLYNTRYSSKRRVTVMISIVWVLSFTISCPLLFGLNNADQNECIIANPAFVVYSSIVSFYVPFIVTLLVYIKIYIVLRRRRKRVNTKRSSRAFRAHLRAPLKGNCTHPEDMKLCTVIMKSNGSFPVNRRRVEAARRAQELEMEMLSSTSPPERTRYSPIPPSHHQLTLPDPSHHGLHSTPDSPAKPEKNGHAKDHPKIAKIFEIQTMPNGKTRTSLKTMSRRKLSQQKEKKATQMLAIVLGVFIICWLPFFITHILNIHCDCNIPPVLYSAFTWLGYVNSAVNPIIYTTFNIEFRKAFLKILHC
5-hydroxytryptamine receptor 2A (Homo sapiens), sequence (P28223 whole entry, looked up): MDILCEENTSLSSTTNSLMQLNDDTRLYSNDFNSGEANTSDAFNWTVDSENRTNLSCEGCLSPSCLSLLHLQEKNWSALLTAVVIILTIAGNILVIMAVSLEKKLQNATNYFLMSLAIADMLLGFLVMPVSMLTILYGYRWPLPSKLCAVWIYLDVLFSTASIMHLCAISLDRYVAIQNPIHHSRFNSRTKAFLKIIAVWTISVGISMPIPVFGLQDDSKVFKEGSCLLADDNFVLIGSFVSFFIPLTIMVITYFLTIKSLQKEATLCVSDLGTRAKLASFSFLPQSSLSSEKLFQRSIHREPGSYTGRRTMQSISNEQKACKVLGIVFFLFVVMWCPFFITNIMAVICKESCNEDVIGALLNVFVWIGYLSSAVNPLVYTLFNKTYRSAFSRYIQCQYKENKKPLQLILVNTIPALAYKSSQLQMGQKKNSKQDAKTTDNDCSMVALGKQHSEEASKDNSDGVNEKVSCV
Beta-2 adrenergic receptor (Homo sapiens), sequence (P07550 whole entry, looked up): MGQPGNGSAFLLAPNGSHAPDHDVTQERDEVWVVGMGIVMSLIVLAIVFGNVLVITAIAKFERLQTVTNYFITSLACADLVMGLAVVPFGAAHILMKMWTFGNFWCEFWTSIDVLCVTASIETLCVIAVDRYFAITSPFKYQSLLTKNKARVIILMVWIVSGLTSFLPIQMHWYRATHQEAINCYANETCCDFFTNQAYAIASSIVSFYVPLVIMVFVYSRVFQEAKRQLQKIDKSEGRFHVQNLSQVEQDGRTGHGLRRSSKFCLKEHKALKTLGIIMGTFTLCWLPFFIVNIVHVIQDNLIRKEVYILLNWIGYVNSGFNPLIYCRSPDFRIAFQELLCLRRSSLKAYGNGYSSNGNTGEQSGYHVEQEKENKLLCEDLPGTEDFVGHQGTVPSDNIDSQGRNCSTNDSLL
KiSS-1 receptor (Homo sapiens), sequence (Q969F8 whole entry, looked up): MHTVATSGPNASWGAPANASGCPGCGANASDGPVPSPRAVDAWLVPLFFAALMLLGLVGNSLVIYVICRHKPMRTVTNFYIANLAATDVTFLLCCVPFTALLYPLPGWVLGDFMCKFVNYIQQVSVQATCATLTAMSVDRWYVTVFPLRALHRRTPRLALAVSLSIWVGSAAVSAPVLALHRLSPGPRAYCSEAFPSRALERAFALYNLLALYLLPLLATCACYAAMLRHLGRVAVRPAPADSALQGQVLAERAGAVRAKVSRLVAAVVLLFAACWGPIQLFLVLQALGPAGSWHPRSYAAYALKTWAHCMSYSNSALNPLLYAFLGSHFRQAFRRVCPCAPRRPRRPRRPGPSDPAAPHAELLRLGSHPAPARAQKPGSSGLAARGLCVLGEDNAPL
Gonadotropin-releasing hormone receptor (Homo sapiens), sequence (P30968 whole entry, looked up): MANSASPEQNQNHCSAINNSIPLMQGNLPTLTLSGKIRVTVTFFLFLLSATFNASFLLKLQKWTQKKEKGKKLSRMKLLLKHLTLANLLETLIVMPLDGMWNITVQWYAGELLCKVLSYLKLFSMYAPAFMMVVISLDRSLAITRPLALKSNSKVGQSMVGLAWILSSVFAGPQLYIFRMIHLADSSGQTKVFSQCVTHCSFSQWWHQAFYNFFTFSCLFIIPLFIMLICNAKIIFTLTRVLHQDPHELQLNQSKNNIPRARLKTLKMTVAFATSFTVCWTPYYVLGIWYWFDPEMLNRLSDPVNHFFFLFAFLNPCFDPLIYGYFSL
Muscarinic acetylcholine receptor M1 (Homo sapiens), sequence (P11229 whole entry, looked up): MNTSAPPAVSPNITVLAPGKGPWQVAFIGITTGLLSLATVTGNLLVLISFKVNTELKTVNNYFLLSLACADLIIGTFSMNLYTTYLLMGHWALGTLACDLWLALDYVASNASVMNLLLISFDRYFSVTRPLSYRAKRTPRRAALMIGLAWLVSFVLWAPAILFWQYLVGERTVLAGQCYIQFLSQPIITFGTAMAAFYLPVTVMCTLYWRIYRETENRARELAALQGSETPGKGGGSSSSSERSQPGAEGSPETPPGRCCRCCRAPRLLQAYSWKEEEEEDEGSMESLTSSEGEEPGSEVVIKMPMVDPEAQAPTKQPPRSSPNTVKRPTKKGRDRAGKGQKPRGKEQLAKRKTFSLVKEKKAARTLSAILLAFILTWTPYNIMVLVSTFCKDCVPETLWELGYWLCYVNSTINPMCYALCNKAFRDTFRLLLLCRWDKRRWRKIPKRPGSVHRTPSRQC

CC1(C)[C@H]2CC[C@]1(C)[C@H](O)C2
inactive: Potency [1] | Potency [2] | Potency [3] | Potency [4] | Potency [5] | Potency [6] | Potency [7] | Potency [8] | Potency [9] | Potency [10] | Potency [11] | Potency [12] | Potency [13] | Potency [14] | Potency [15] | Potency [16] | Potency [17] | Potency [18] | Potency [19]

Cc1ccc(CO)cc1
inactive: Potency [1] | Potency [2] | Potency [3] | Potency [4] | Potency [5] | Potency [6] | Potency [7] | Potency [8] | Potency [9] | Potency [10] | Potency [11] | Potency [12] | Potency [13] | Potency [14] | Potency [15] | Potency [16] | Potency [17] | Potency [18] | Potency [19] | Potency [20]

C[C@@H]1CCC[C@H](C)N1CCCC(O)(c1ccccc1)c1ccccn1 (stereo partly drawn)
inactive: Potency [1] | Potency [2] | Potency [3] | Potency [4] | Potency [5] | Potency [6] | Potency [7] | Potency [8] | Potency [10] | Potency [11] | Potency [12] | Potency [13] | Potency [14] | Potency [15] | Potency [16] | Potency [18] | Potency [19] | Potency [20]

C1CCSC1
inactive: Potency [1] | Potency [2] | Potency [3] | Potency [4] | Potency [5] | Potency [6] | Potency [7] | Potency [8] | Potency [9] | Potency [10] | Potency [11] | Potency [12] | Potency [13] | Potency [14] | Potency [15] | Potency [16] | Potency [17] | Potency [18] | Potency [19]

C=CCOCC(CO)(COCC=C)COCC=C
inactive: Potency [1] | Potency [2] | Potency [3] | Potency [4] | Potency [5] | Potency [6] | Potency [7] | Potency [8] | Potency [9] | Potency [10] | Potency [11] | Potency [12] | Potency [13] | Potency [14] | Potency [15] | Potency [17] | Potency [18] | Potency [19] | Potency [20]

CCCCCCC1(C)CCC(=O)O1 (stereo not drawn)
inactive: Potency [1] | Potency [2] | Potency [3] | Potency [4] | Potency [5] | Potency [6] | Potency [7] | Potency [9] | Potency [10] | Potency [11] | Potency [12] | Potency [13] | Potency [14] | Potency [15] | Potency [16] | Potency [17] | Potency [19] | Potency [20]

CCOc1cc(NC(C)=O)ccc1C(=O)OC
inactive: Potency [1] | Potency [2] | Potency [3] | Potency [4] | Potency [5] | Potency [6] | Potency [7] | Potency [8] | Potency [9] | Potency [10] | Potency [11] | Potency [12] | Potency [13] | Potency [14] | Potency [15] | Potency [16] | Potency [17] | Potency [18] | Potency [19] | Potency [20]

CC(C)CNCC(C)C
inactive: Potency [1] | Potency [2] | Potency [3] | Potency [4] | Potency [5] | Potency [6] | Potency [7] | Potency [8] | Potency [9] | Potency [10] | Potency [11] | Potency [12] | Potency [13] | Potency [14] | Potency [15] | Potency [16] | Potency [17] | Potency [19] | Potency [20]

Cc1cc(O)cc2c1O[C@](C)(CCC[C@H](C)CCC[C@H](C)CCCC(C)C)CC2
inactive: Potency [1] | Potency [2] | Potency [3] | Potency [4] | Potency [5] | Potency [6] | Potency [7] | Potency [8] | Potency [9] | Potency [10] | Potency [11] | Potency [12] | Potency [13] | Potency [14] | Potency [15] | Potency [16] | Potency [17] | Potency [19]

O=C(O)CN(CCN(CC(=O)O)CC(=O)O)CCN(CC(=O)O)CC(=O)O
inactive: activity change, negative = cytotoxicity [1] -0.92% [at 19 µM] | activity, positive = activation [2] -0.151% [at 19 µM] | activity change [3] -0.364% [at 11.8 µM, stronger effect = higher value] | activation [4] -1.13% [at 15.8 µM] | activation [5] -9.98% [at 13.5 µM] | activation [6] -0.423% [at 13.6 µM] | activity change, negative = cytotoxicity [7] -3.04% [at 13.5 µM] | activity change, negative = cytotoxicity [8] -9.7% [at 13.5 µM] | activity change, negative = cytotoxicity [9] -11.9% [at 13.5 µM] | activation [10] 12.4% [at 13.5 µM] | activity, negative = inhibition [11] 10.6% [at 12.7 µM] | activation [12] 7.55% [at 15.9 µM] | activity, negative = inhibition [13] 9.64% [at 12.6 µM] | activation [14] -0.409% [at 15.8 µM] | activation [15] 1.22% [at 19 µM] | activity change, negative = inhibition [16] 3.68% [at 18.9 µM] | activity change, negative = inhibition [17] 2.09% [at 19 µM] | activation [19] -12% [at 19 µM] | activity change, negative = inhibition [20] 6.7% [at 18.9 µM]

CC(O)CNCC(C)O (stereo not drawn)
inactive: Potency [1] | Potency [2] | Potency [3] | Potency [4] | Potency [5] | Potency [6] | Potency [7] | Potency [9] | Potency [10] | Potency [11] | Potency [12] | Potency [13] | Potency [14] | Potency [16] | Potency [17] | Potency [19] | Potency [20]

CCCCCCCCN(C)C
inactive: Potency [1] | Potency [2] | Potency [3] | Potency [4] | Potency [5] | Potency [6] | Potency [8] | Potency [9] | Potency [10] | Potency [11] | Potency [12] | Potency [13] | Potency [14] | Potency [15] | Potency [16] | Potency [17] | Potency [18] | Potency [19]

CCOc1ccccc1C(N)=O
inactive: Potency [1] | Potency [3] | Potency [4] | Potency [5] | Potency [6] | Potency [7] | Potency [8] | Potency [9] | Potency [10] | Potency [11] | Potency [12] | Potency [13] | Potency [14] | Potency [15] | Potency [16] | Potency [17] | Potency [18] | Potency [19]
inactive and 33.5 µM (active): Potency [2]
